# Assay results reported in PubChem BioAssay (NCI).
# Compounds without any hit were thinned out: in the full panel of roughly 83,000, 20% have a hit.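 Values shown are percent growth following 48 h exposure of cells in 96-well plates to a single concentration of compound; below 10 was considered active.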 Unmarked numbers belong to inactive results. Active and inactive are the calls of the source.
# Tested on: SK-OV-3 ovarian
# Assay: NCI-60 one-dose screen, 48 h (100 = growth as untreated, 0 = no growth, -100 = all killed)
# Details: 10 µM unless noted
row,Compound,growth
1,Cc1c2cccnc2c(C)c2c1c1cc(CO)ccc1n2C,43.1%
2,CCN1CCN(CC(=O)Nc2ccc(-c3cn4c(n3)sc3cc(Oc5ccnc(C(=O)NC)c5)ccc34)cc2)CC1,44.8%
3,COc1cc(OC)c2sc(-c3ccc(-n4cncc4-c4cc(OC)c(OC)c(OC)c4)cc3)nc2c1,88.8%
4,Ic1ccccc1I,106%
5,CCC1S/C(=N\N=C(\C)c2cc3cc(Cl)ccc3o2)N(c2ccccc2)C1=O (stereo not given),108%
6,CN(CCCNC(=O)CCOCCOCCOCCNC(=O)Cc1ccc2ccc3cccc4ccc1c2c34)CCCNc1cc(-c2ccc3ccccc3c2)nc2ccccc12,-96.8% (active)

# Tested on: IGROV1 ovarian
# Assay: as above
# Details: 10 µM unless noted
row,Compound,growth
1,CC1(C)[C@@H](O[C@@H]2OC[C@@H](O[C@@H]3O[C@H](CO)[C@@H](O)[C@H](O)[C@H]3O[C@@H]3OC[C@@H](O)[C@H](O)[C@H]3O)[C@H](O)[C@H]2O[C@@H]2O[C@H](CO)[C@@H](O)[C@H](O)[C@H]2O)CC[C@]2(C)[C@H]3CC[C@]45OC[C@@]6(CC[C@](C)(C=O)C[C@H]64)[C@H](O)C[C@@]5(C)[C@]3(C)CC[C@@H]12,-71.7% (active)
2,O=C(CCl)NNc1nccc(Nc2ccc(S(=O)(=O)Nc3ccncc3)cc2)n1,18.8%
3,CS(=O)(=O)Nc1cc(-c2ccc3ncc(C#N)c(Nc4ccc(F)c(Cl)c4)c3c2)cnc1Cl,-16.4% (active)
4,Cc1[nH]c(C2CC(c3ccc(C(F)(F)F)c(F)c3)=NN2c2ccccc2)c(C)c1C(=O)NCC(F)(F)F (stereo not given),67.3%
